Measurements reported in PubChem BioAssay (Tox21).
Inconclusive results are not listed. The source made the active and inactive calls. The call rests on the fitted dose curve; in most records, active means well fitted activation curve with a large enough effect in the repeat runs; inconclusive means weak or mixed curves, or effect the other way; inactive means no such curve, though single readings can be large or run the other way.

Assay: qHTS assay to identify small molecule agonists of the estrogen related receptor signaling pathway with the pleiotropic PPARgamma coactivator (PGC) from Tox21 10K library (AID 1224842); further: nearly all actives have a fitted effect of over 15% in size
Details: PGC/ERR reporter cell line, luciferase ONE-Glo, 18 h; series mostly up to 92.4 µM; activation: at the top concentration
Excerpt: National Center for Advancing Translational Sciences [NCATS] NIH Chemical Genomics Center [NCGC] U.S. Environmental Protection Agency [EPA] National Institutes of Environmental Health Sciences [NIEHS] National Toxicology Program [NTP] Assay overview: Estrogen related receptors (ERRs), the first orphan nuclear receptors discovered, play an important role in the control of cellular energy metabolism. ERRs are required for high-energy production in response to the environmental challenges. The pleiotropic PPARgamma coactivator (PGC) is a major partner of ERR and a key regulator in energy homeostasis. Together they have been implicated in the etiology of metabolic disorders such as Type 2 diabetes and metabolic syndrome. ERR-alpha was also identified as an adverse marker for breast cancer progression; ERR-alpha-positive tumors have a poor prognosis. To screen and to identify environmental compounds that perturb the PGC/ERR signaling pathways could provide valuable information for potential therapeutic or preventive measures in the treatment of metabolic disease. For identifying PGC/ERR agonists, PGC/ERR cell line (provided by NTP) has been used to screen Tox21 10K library.
Assay Protocol Summary: The PGC/ERR cells were dispensed at 2,000 cells/5 ul/well in 1536-well white plates using a Multidrop dispenser. After the assay plates were incubated at a 37 C/5% CO2 incubator for 6 hours, 23 nL of compounds dissolved in DMSO, positive and negative controls or DMSO only was transferred to the assay plate by a pin tool. The plates were incubated at 37 C for 18 hours. 4 ul/well of One-Glo reagent was added into the assay plates using a Flying Reagent Dispenser. After 30-minute incubation at room temperature, the luminescence intensity in the plates was measured using a ViewLux plate reader.
On the % scale 0 is the no-effect control and ±100 the full control effect; potency means the concentration at half of the fitted maximal effect.

Structure (SMILES) | activation | Potency
COc1cc(Cl)c(OC)cc1Cl | -0.479% (inactive) | –
CCC(C)(NC(=O)c1cc(Cl)c(C)c(Cl)c1)C(=O)CCl (stereo not given) | -31.9% (inactive) | –
C=CC(=O)OCC(C)C | -0.973% (inactive) | –
CC(C)(OO)c1ccccc1 | 4.48% (inactive) | –
CC(=O)C(C)(C)C | -0.46% (inactive) | –
CC(c1ccc(O)cc1)(c1ccc(O)cc1)c1ccc(O)cc1 | -24.5% (inactive) | –
CO[C@@H]1[C@H](OC(=O)NC(=O)CCl)CC[C@]2(CO2)[C@H]1[C@@]1(C)O[C@@H]1CC=C(C)C | -7.49% [at 19 µM] (inactive) | –
C/C(=C\c1ccccc1)[N+](=O)[O-] | -38.1% (inactive) | –
O=C(O)COc1ccc(Cl)cc1 | -0.109% (inactive) | –
O=[N+]([O-])c1cc(C(F)(F)F)cc([N+](=O)[O-])c1Cl | -4.69% (inactive) | –
COP(=O)(OC)O/C(=C/Cl)c1cc(Cl)c(Cl)cc1Cl | -30.8% (inactive) | –
O=[N+]([O-])c1ccc(F)c([N+](=O)[O-])c1 | -18.4% (inactive) | –
CC1Sc2c(C(=O)O)c(=O)c3cc(F)c(N4CCNCC4)cc3n21 (stereo not given) | 1.24% [at 42.5 µM] (inactive) | –
O=C(Nc1ccccc1)Nc1cnns1 | -0.262% (inactive) | –
C=CCN1CC[C@]23c4c5ccc(O)c4O[C@H]2C(=O)CC[C@@]3(O)[C@H]1C5 | 0.106% [at 42.5 µM] (inactive) | –
N#Cc1ccc(Cl)cc1 | -0.59% (inactive) | –
COc1cc(CC(C)N)cc2c1OCO2 (stereo not given) | -2.15% (inactive) | –
CCC(Cl)CCl (stereo not given) | -0.134% (inactive) | –
COCC(C)N(C(=O)CCl)c1c(C)csc1C (stereo not given) | -31.2% (inactive) | –
NCC(CC(=O)O)c1ccc(Cl)cc1 (stereo not given) | -1% [at 0.349 µM] (inactive) | –

Structure (SMILES) | activation | Potency
CCOP(=O)(OCC)Oc1ccc([N+](=O)[O-])cc1 | – | inactive
CC(=O)NC1CCSC1=O (stereo not given) | -0.339% [at 42.5 µM] (inactive) | –
COP(=S)(Oc1cc(Cl)c(Br)cc1Cl)c1ccccc1 (stereo not given) | -15.5% (inactive) | –
Cc1ccc2ccccc2c1 | 0.549% (inactive) | –
CCCCOC(=O)c1ccccc1C(=O)OCc1ccccc1 | – | inactive
CNP(=O)(OC)Oc1ccc(C(C)(C)C)cc1Cl (stereo not given) | -6.14% (inactive) | –
NC(=O)CI | -8.73% (inactive) | –
O=C(O)C(F)(F)C(F)(F)C(F)(F)C(F)(F)C(F)(F)C(F)(F)C(F)(F)C(F)(F)C(F)(F)F | -0.321% (inactive) | –
CCBr | 3.7% (inactive) | –
CC(O)(CS(=O)(=O)c1ccc(F)cc1)C(=O)Nc1ccc(C#N)c(C(F)(F)F)c1 (stereo not given) | -18.2% [at 42.5 µM] (inactive) | –
CC/C(=N\OC/C=C/Cl)C1=C(O)CC(C2CCOCC2)CC1=O (stereo not given) | -0.373% (inactive) | –
Cc1ccc(N)cc1C | – | 3.47 µM (active)
CCCN(CCCl)c1c([N+](=O)[O-])cc(C(F)(F)F)cc1[N+](=O)[O-] | -5.18% (inactive) | –
Cc1ccccc1CCl | 0.651% (inactive) | –
[CH3][Sn]([CH3])([Cl])[Cl] | – | inactive
C=CC(=O)OCCCCO | 11.1% (inactive) | –
COCCOCCO | 5.09% (inactive) | –
CO/N=C(/C(=O)OC)c1ccccc1COc1ccccc1C | -12.4% (inactive) | –
ClP(Cl)(Cl)(Cl)Cl | -4.37% (inactive) | –
CCOP(=S)(OCC)SCn1nnc2ccccc2c1=O | -12.1% (inactive) | –
